Reference: PubChem BioAssay (EPA / NIEHS)
Several values for one entry are separate records, joined by “and”; a condition that tells them apart may be missing. Identical values can stand only once. Some compounds were tested as several samples or in several runs, with calls that do not always agree. Activity calls are given as the source filed them. Rule for the calls: active = hit-call score of the fitted dose curve at least 0.9, where 1 is the maximum; inactive = score below 0.9.

Key:
[1] = read-out: Monokine induced gamma interferon (MIG), CXCL9 (gene 4283); assay: BSK_hDFCGF_MIG: BioMAP Diversity Plus: hDFCGF Assay for Monokine induced gamma interferon (MIG) Biomarker Activity (AID 2283063); conditions: primary human foreskin fibroblasts; actives raise or lower the signal
Method in brief: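 MIG signal, determined by ELISA, reflects 24 h chemical exposure of human skin primary fibroblasts. DMSO serves as negative control and baseline.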

[2] = read-out: Matrix Metallopeptidase 1 (MMP1), MMP1 (gene 4312); assay: BSK_hDFCGF_MMP1: BioMAP Diversity Plus: hDFCGF Assay for Matrix Metallopeptidase 1 (MMP1) Biomarker Activity (AID 2283064); conditions: primary human foreskin fibroblasts; actives raise or lower the signal
Method in brief: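 ELISA read-out of MMP1 from human foreskin fibroblasts (primary skin cells), 24 h post-dose. Gain or loss of signal was fitted bidirectionally versus DMSO negative control; cytotoxicity was checked by SRB in parallel cultures.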

[3] = read-out: Vascular cell adhesion molecule 1 (VCAM1), VCAM1 (gene 7412); assay: BSK_hDFCGF_VCAM1: BioMAP Diversity Plus: hDFCGF Assay for Vascular cell adhesion molecule 1 (VCAM1) Biomarker Activity (AID 2283065); conditions: primary human foreskin fibroblasts; actives raise or lower the signal;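 for AC50: VCAM-1 protein level quantified by ELISA after 24 h chemical exposure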
Method in brief: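 Cells are dosed, cultured for 24 h, then VCAM-1 is quantified by ELISA; signal increases and decreases are both fitted relative to DMSO.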

[4] = read-out: Plasminogen activator inhibitor-1 (PAI1), SERPINE1 (gene 5054); assay: BSK_hDFCGF_PAI1: BioMAP Diversity Plus: hDFCGF Assay for Plasminogen activator inhibitor-1 (PAI1) Biomarker Activity (AID 2283066); conditions: primary human foreskin fibroblasts; actives raise or lower the signal
Method in brief: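 Human skin fibroblast cultures receive chemical for 24 h before PAI-1 is measured by ELISA; signal changes are fitted bidirectionally against DMSO-treated wells.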

[5] = read-out: Intercellular Adhesion Molecule 1 (ICAM1), ICAM1 (gene 3383); assay: BSK_KF3CT_ICAM1: BioMAP Diversity Plus: KF3CT Assay for Intercellular Adhesion Molecule 1 (ICAM1) Biomarker Activity (AID 2283067); conditions: primary human keratinocytes with fibroblasts; actives raise or lower the signal
Method in brief: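 Dose the keratinocyte/fibroblast co-culture, wait 24 h, measure ICAM-1 by ELISA, then fit increases or decreases against DMSO. Cytotoxicity is checked in parallel cultures by SRB total-protein staining.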

[6] = read-out: Interferon-gamma inducible Protein 10 (IP10), CXCL10 (gene 3627); assay: BSK_KF3CT_IP10: BioMAP Diversity Plus: KF3CT Assay for Interferon-gamma inducible Protein 10 (IP10) Biomarker Activity (AID 2283068); conditions: primary human keratinocytes with fibroblasts; actives raise or lower the signal
Method in brief: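 ELISA read-out of IP-10 after 24 h chemical dosing of human skin primary co-culture (keratinocytes, foreskin fibroblasts). Gain or loss of signal relative to DMSO, bidirectional curve fit.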

[7] = BSK_KF3CT_SRB: Viability Assessment in the BioMAP Diversity Plus: KF3CT Assay (AID 2283069); conditions: primary human keratinocytes with fibroblasts;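 note: total protein by sulforhodamine B staining as a cytotoxicity measure; read 24 h after compound addition; fitted for both signal gain and loss against DMSO baseline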
Method in brief: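 SRB read-out at 560 nm (0.1% stain, TCA-fixed cells) gauges overt cytotoxicity in a human skin keratinocyte–fibroblast co-culture 24 h post-dosing. Signal change was fitted bidirectionally relative to DMSO control.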

[8] = read-out: Interleukin-1 alpha (IL1a), IL1A (gene 3552); assay: BSK_KF3CT_IL1a: BioMAP Diversity Plus: KF3CT Assay for Interleukin-1 alpha (IL1a) Biomarker Activity (AID 2283070); conditions: primary human keratinocytes with fibroblasts; actives raise or lower the signal
Method in brief: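 Primary skin co-culture (keratinocytes, foreskin fibroblasts), 24 h exposure; ELISA for IL-1a; bidirectional curve fit vs DMSO.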

[9] = read-out: TIMP metallopeptidase inhibitor 2 (TIMP2), TIMP2 (gene 7077); assay: BSK_KF3CT_TIMP2: BioMAP Diversity Plus: KF3CT Assay for TIMP metallopeptidase inhibitor 2 (TIMP2) Biomarker Activity (AID 2283071); conditions: primary human keratinocytes with fibroblasts; actives raise or lower the signal
Method in brief: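 Measurements come from ELISA detection of TIMP-2 at 24 hours in a dosed human keratinocyte and foreskin fibroblast co-culture. DMSO serves as negative control and baseline.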

[10] = read-out: Transforming growth factor beta 1 (TGFb1), TGFB1 (gene 7040); assay: BSK_KF3CT_TGFb1: BioMAP Diversity Plus: KF3CT Assay for Transforming growth factor beta 1 (TGFb1) Biomarker Activity (AID 2283072); conditions: primary human keratinocytes with fibroblasts; actives raise or lower the signal
Method in brief: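 TGF-b1 ELISA on a 24 h dosed co-culture of human keratinocytes and foreskin fibroblasts; cytotoxicity tracked in parallel cultures by SRB staining.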

Measured: AC50

CN(C)c1ccc(C(=C2C=CC(=[N+](C)C)C=C2)c2ccccc2)cc1
active: [1] 0.0509 µM | [2] 0.765 µM | [3] 0.0134 µM | [4] 18.5 nM | [5] 0.516 µM | [6] 0.39 µM | [7] 0.318 µM | [8] 0.359 µM | [9] 0.795 µM | [10] 0.194 µM

OCC(F)(F)C(F)(F)C(F)(F)C(F)(F)C(F)(F)C(F)(F)C(F)(F)C(F)(F)C(F)(F)C(F)(F)C(F)(F)F
inactive: [1] | [2] | [3] | [4] | [5] | [6] | [7] | [8] | [9]
active: [3] 0.189 µM

COC1=CC(=O)C[C@@H](C)[C@]12Oc1c(Cl)c(OC)cc(OC)c1C2=O
active: [4] 497 nM | [8] 1.98 µM
inactive: all other assays above

OCCN1CN(CCO)CN(CCO)C1
active: [1] 20 µM | [3] 15.5 µM | [5] 20 µM | [8] 5.9 µM | [10] 3.97 µM
inactive: [2] | [4] | [6] | [7] | [9]

O=C(O)CCC(F)(F)C(F)(F)C(F)(F)C(F)(F)C(F)(F)C(F)(F)F
not listed: [4] | [10]
inactive: all other assays above

OCC(CO)(CBr)CBr
inactive: all assays above

O=P(O)(O)CCC(F)(F)C(F)(F)C(F)(F)C(F)(F)C(F)(F)C(F)(F)C(F)(F)C(F)(F)F
active: [1] 0.615 µM
inactive: [1] | [2] | [3] | [5] | [6] | [7] | [8] | [9]

CCCCc1oc2ccccc2c1C(=O)c1cc(I)c(OCCN(CC)CC)c(I)c1
active: [1] 10.2 µM | [2] 9.45 µM | [3] 8.94 µM | [5] 22.8 µM | [6] 8.36 µM | [7] 9.02 µM | [8] 9.69 µM | [9] 8.7 µM | [10] 5.6 µM

O=C(NCc1ncc(C(F)(F)F)cc1Cl)c1c(Cl)cccc1Cl
inactive: all assays above

O=C(O)CCC(F)(F)C(F)(F)C(F)(F)C(F)(F)C(F)(F)F
inactive: [1] | [2] | [3] | [4] | [5] | [6] | [7] | [8] | [9]
active: [2] 13.8 µM

O=C1OC2(c3ccccc31)c1cc(I)c(O)c(I)c1Oc1c2cc(I)c(O)c1I
inactive: [7]
active: [1] 18.6 µM | [2] 7.71 µM | [3] 12 µM | [5] 17.4 µM | [6] 18.4 µM | [8] 4.82 µM | [9] 2.44 µM | [10] 3.45 µM

CC(=O)Nc1ccc(O)cc1
not listed: [4]
inactive: all other assays above

C=CC(=C)CC/C=C(\C)CCC=C(C)C
inactive: all assays above

COc1cc(OC)nc(NC(=O)NS(=O)(=O)Nc2ccccc2C(=O)N(C)C)n1
inactive: all assays above

CCCCCCCCCCCC
active: [1] 11.6 µM and 10.2 µM | [2] 5.36 µM and 7.16 µM | [3] 8.36 µM and 7.77 µM | [4] 11.2 µM and 10.6 µM | [5] 15.2 µM and 15.8 µM | [6] 11.1 µM and 10.1 µM | [8] 11.4 µM and 12.2 µM | [9] 7.91 µM and 9.05 µM
inactive: [7]

CCC(C)c1ccccc1O (stereo unspecified)
inactive: all assays above

CN(CCO)S(=O)(=O)C(F)(F)C(F)(F)C(F)(F)C(F)(F)C(F)(F)C(F)(F)C(F)(F)C(F)(F)F
not listed: [4] | [10]
inactive: all other assays above
